Screens deposited in PubChem BioAssay by Buhrlage Lab, Dana-Farber Cancer Institute and Novartis Institutes for BioMedical Research (Cambridge, Mass).
USP8 inh: human USP8 deubiquitinase inhibition. P40818. purified USP8, Ub-rhodamine cleavage fluorescence, 30 min. inhibition, % at 20 µM. 4.2% of 47,000 active
USP28 inh: human USP28 deubiquitinase inhibition; Q96RU2; purified USP28, Ub-rhodamine cleavage fluorescence, 30 min; inhibition, % at 25 µM; 3% of 47,000 active; AID 1645857
USP17 block: human USP17-like deubiquitinase inhibition. A8MUK1. purified USP17, Ub-rhodamine cleavage fluorescence, 3 h. inhibition, % at 50 µM. 6.5% of 47,000 active. AID 1645855
USP10 inh: blocks human USP10 ubiquitin-rhodamine cleavage | Q14694 | purified USP10, Ub-rhodamine fluorescence, 60 min | inhibition, % at 20 µM | 1.1% of 47,000 active
USP30 block: human USP30 deubiquitinase inhibition; purified USP30, Ub-rhodamine cleavage fluorescence; inhibition, % at 25 µM; 5.3% of 47,000 active; Q70CQ3
Target sequence (Q70CQ3 whole entry, looked up): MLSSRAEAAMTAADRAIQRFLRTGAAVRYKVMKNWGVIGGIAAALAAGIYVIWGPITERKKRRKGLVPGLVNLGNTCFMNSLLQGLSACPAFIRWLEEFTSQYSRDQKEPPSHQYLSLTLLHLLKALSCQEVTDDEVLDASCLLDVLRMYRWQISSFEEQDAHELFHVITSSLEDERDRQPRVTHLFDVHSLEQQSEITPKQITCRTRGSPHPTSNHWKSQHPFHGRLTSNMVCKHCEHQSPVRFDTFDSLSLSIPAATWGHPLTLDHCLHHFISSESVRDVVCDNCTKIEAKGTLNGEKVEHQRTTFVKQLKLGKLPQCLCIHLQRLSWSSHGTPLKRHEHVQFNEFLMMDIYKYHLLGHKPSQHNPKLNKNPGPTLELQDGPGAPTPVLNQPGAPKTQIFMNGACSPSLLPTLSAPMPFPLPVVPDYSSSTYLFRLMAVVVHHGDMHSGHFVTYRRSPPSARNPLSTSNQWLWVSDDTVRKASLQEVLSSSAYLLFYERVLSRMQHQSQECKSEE
* marks the source's active call; other numbers are inactive results; x = no result shown. Compounds with a hit are over-represented: about 13% of the library has one in this group of screens. No stated cut-off is given here; in the data, active means inhibition above about 30%; inactive means the rest.

SMILES	USP8 inh	USP28 inh	USP17 block	USP10 inh	USP30 block
COC(=O)c1sc2ccc(NC(=O)c3ccc(OC)c(OC)c3)cc2c1OC	-2	-5	2	-4	-10
CCOC(=O)c1cc2c(ccn2C)n1Cc1ccc2ccccc2n1	57*	-1	2	-7	-156
O=C(NC(Cc1ccccc1)c1nc2ccccc2[nH]1)c1ccc(-n2cnnn2)cc1 (stereo unspecified)	43*	2	11	1	19
O=C(Nc1ccc(N2CCC(n3cccc3)CC2)cc1)c1ccccc1	30*	-3	0	15	2
CCOc1ccccc1NC(=O)C1CC(=O)NC(Nc2ccccc2)=N1 (stereo unspecified)	1	10	-7	0	12
Clc1cncc(Oc2nc(-c3cccnc3)nc3ccccc23)c1	6	-4	63*	-3	8
O=C(CC1C(=O)NCCN1C(=O)c1ccc(F)cc1F)Nc1ccc(F)cc1 (stereo unspecified)	-13	-14	-12	0	-12
CCCCc1nc2sc3c(NCCN4CCOCC4)ncnc3c2c2c1CCC2	-13	83*	-14	0	-31
Cc1ccc(C(=O)N2CCc3cc(-c4nc(NC(=O)CN5CCCCCC5)sc4C)ccc32)cc1	6	5	13	-2	3
CN(C)CCCNC(=O)c1cc2occc2n1Cc1ccccc1F	-15	-11	-24	-6	-32
CCc1ccc(NC(=O)c2nnn(-c3ccc(C)cc3)c2C)cc1	25	10	11	8	7
CCCCN(c1ccccc1)S(=O)(=O)c1cccc(C(=O)Nc2cccc(C(C)=O)c2)c1	0	0	-9	9	-2
Cc1ccc(CNC(=O)CCCn2c(=O)c3ccccc3n(Cc3cccc(F)c3)c2=O)cc1	21	0	39*	4	-1
COc1cccc(C(=O)Cn2nc3n(CCC(C)C)c(=O)c4sccc4n3c2=O)c1	-1	1	-13	9	6
CCc1ccc(NC(=O)COc2ccc(-c3nc(CC)no3)cc2)cc1	-17	2	20	4	26
Cc1ccc(OCc2nc(C#N)c(N3CCCCC3)o2)cc1	-1	37*	26	-2	12
O=C(Cn1c(=O)n(Cc2ccco2)c(=O)c2ccc(C(=O)NC3CCCC3)cc21)NCc1ccco1	45*	28	55*	20	-15
COc1ccc(NC(=O)c2nnn(-c3ccccc3)c2C)cc1OC	1	56*	-4	-4	0
O=C(NCc1cccc(Br)c1)c1ccc(-c2cccnc2)nc1	1	3	0	0	0
CCc1noc(-c2ccc(OCC(=O)Nc3ccc(C)cc3C)cc2)n1	1	5	51*	6	15
CC(CNC(=O)c1cnn2c3c(cnc12)CCCC3)c1ccccc1 (stereo unspecified)	8	24	13	1	31*
O=C(CCCc1c[nH]c2ccccc12)N1CCN(C(=O)c2ccc(Cl)c(Cl)c2)CC1	4	13	0	4	24
O=S(=O)(c1ccc(F)c(Cl)c1)N1CCCC(c2nnc(C(F)(F)F)o2)C1 (stereo unspecified)	-10	0	1	-2	8
O=S(=O)(c1ccc(Cl)cc1)N1CCN(c2ccnc3cc(Cl)ccc23)CC1	-4	7	7	4	30*
COc1ccc(C(=O)Nc2cccc(-c3nc4ncccc4o3)c2)cc1	-1	-7	-9	-1	-19
SMILES	USP8 inh	USP28 inh	USP17 block	USP10 inh	USP30 block
O=C(NC1CCCCC1)C1CNCC12CCOCC2 (stereo unspecified)	-8	5	7	-2	8
COc1ccc(Cn2c(-c3cccs3)nc3oc4ccccc4c(=O)c3c2=O)cc1	7	-32	-11	-4	-156
COc1ccc2c(C)c(CC(=O)N[C@@H](Cc3c[nH]c4ccccc34)C(=O)O)c(=O)oc2c1C	4	-2	13	1	-30
NC(=O)C1(N2CCCCC2)CCN(CC(=O)Nc2cc(Cl)ccc2Cl)CC1	15	6	12	-4	30*
O=C(Cc1c(F)cccc1Cl)Nc1ccc2c(c1)OCO2	18	10	24	0	-3
COc1cc(C(=O)N(Cc2cc(=O)[nH]c3ccccc23)C(C)C)cc(OC)c1OC	19	14	19	1	31*
O=C(CCc1ccccc1O)N1CCN(S(=O)(=O)c2ccc3c(c2)OCCCO3)CC1	6	1	-1	4	16
CC(Oc1ccccc1Cl)C(=O)Nc1ccc2nsnc2c1 (stereo unspecified)	36*	17	13	3	25
